Assay outcomes (PubChem BioAssay)
This is one part of a sample in which hits are shown more often than they occur.
TTR transcr act = TTR transcription activators in neuroblastoma reporter cells, primary screen, cell-based, luminescence, SH-SY5Y, TTR promoter Gaussia luciferase; activation, % at 16.7 µM; 100% = recombinant luciferase protein wells; 92,000 compounds, 1.3% hits;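 active = activation above the mean of all tested compounds plus 3 SD, cut at about 9.5% in these data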;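 also: cells exposed to compounds for one day before reading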
Of the large screens only hits and unclear results are named; the others gave an inactive call.

O=C(C1CC1)N1CCN=C1SCc1ccccc1	none
CC(C)(C)OC(=O)N1CCC[C@H]1c1nnc(SCC(=O)Nc2ccc(Br)cc2)o1	none
N#Cc1cc(-c2cccc(Cl)c2)c[nH]c1=O	TTR transcr act 13
COC(=O)c1cnc(NNC(=O)c2ccc([N+](=O)[O-])cc2)nc1C(F)(F)F	none
CS(=O)(=O)N(CC(=O)N/N=C/c1cc([N+](=O)[O-])ccc1Cl)c1ccccc1	none
Cn1cnnc1SCC(=O)Nc1ccc(Oc2ccccc2)cc1	none
CCCCCc1ccc(NC(=O)O[C@@H]2CC[C@@]34CCCN3C(=O)CCC[C@H]4C2)cc1	none
CC(C)(C)CCN1C[C@@H]2C(CNC(=O)c3cc(Cl)cc(Cl)c3)[C@@H]2C1 (some centres not stated)	none
O=C(Nc1ccc(N2CCN(C(=O)c3ccc(Cl)cc3)CC2)cc1)c1ccc2c(c1)OCCO2	none
CCn1c(SCC(=O)Nc2ccc(N(C)C)cc2)nnc1-c1cccc(C)c1	TTR transcr act 28
COC(=O)Cn1cnc2ccccc2c1=O	none
CCOC(=O)C1C(=O)CC(C)(O)C(C(=O)OCC)C1c1ccc(OC)cc1 (configuration not stated)	none
Cc1ccc(-c2nc3ncccn3c2NC(=O)Nc2ccc(OC(F)(F)F)cc2)cc1	none
COc1cc(C(=O)NCCC(=O)NCCCN2CCCCC2)cc(OC)c1OC	TTR transcr act 20
COC(=O)c1ccc[n+](CC(=O)Nc2ccc(OC(F)F)cc2)c1	none
CC1(C(=O)NS(=O)(=O)c2ccc3c(c2)CCO3)CCN1C(=O)CCC1CCCC1 (configuration not stated)	none
COc1ccc(CNC2CCC23CCCCC3)cc1OC (configuration not stated)	none
COCCN1C(=O)CCC1(C)C(=O)Nc1ccc2ccccc2c1 (configuration not stated)	none
O=S(=O)(NCc1cc(-c2ccccc2)no1)c1ccc(Cl)cc1	none
CCOC(=O)[C@]12CCCC3=C1N(CCC3)C(=O)[C@@H](CC(=O)NCCCOC)C2	none
COc1cc(-c2c(C(=O)c3ccccc3)[nH]c(N)c2C(N)=O)ccc1O	none
CCCC[C@H](C(=O)N(CC)c1ccccc1)[C@@H](O)c1ccc(Cl)cc1	none
O=C(CN1CCN(C(=O)c2cccc(S(=O)(=O)N3CCCC3)c2)CC1)Nc1cccc(F)c1	none
Cn1nc(C(=O)N2CCc3ccccc32)c2ccccc2c1=O	none
CC(=O)NCCNC(=O)C1Cc2c(-c3ccc(Cl)cc3)ccnc2O1 (configuration not stated)	TTR transcr act 10
Cc1ccc(N=C2SC(C(=O)Nc3ccc(OC(F)(F)F)cc3)C(N)=C2C(=O)Nc2c(C)cc(C)cc2C)cc1 (configuration not stated)	TTR transcr act 9.8
CCOc1cc2c(cc1OCC)C(C(=O)O)C(c1cc(OC)c(OC)c(OC)c1)N(C)C2=O (configuration not stated)	TTR transcr act 12
CN(C)Cc1ccccc1Sc1ccc2c(c1)CCCC2	none
CC(=O)c1ccc(OCC(O)CNCc2ccc3c(c2)OCO3)cc1 (configuration not stated)	none
Nc1cccc(CP(=O)(c2ccccc2)c2ccccc2)c1	none
S=c1[nH]nc(COc2ccccc2)n1/N=C/c1cccc(Br)c1	none
O=C(Nc1ccccc1N1CCN(C(=O)c2ccc(Cl)cc2)CC1)c1ccc2c(c1)OCO2	TTR transcr act 10
O=C(c1ccc(C(F)(F)F)cc1)N1CCC(=O)N([C@H](COCc2ccc(C(F)(F)F)cc2)Cc2ccccc2)CC1	none
Fc1ccccc1Oc1nc(-c2ccncc2)nc2ccccc12	none
C[C@H]1C(=O)N2[C@@H](C[C@]3(c4c[nH]c5ccccc45)c4ccccc4N(S(=O)(=O)c4ccccc4)[C@H]23)C(=O)N1C	none
CCOC(=O)CCCCC1C(CCCC(=O)OCC)C=NN1C (configuration not stated)	none
O=C(CCC(=O)c1cccs1)NNC(=O)c1cc(Cl)ccc1Cl	none
O=C(Nc1ccc(-c2cnco2)cc1)c1ccc(Cl)cc1	none
O=[N+]([O-])c1ccc(N/N=C2/CCCCC2c2ccccn2)cc1 (configuration not stated)	none
COC(=O)c1cc(OC)c(OC)cc1NC(=S)Nc1cccc(Cl)c1	TTR transcr act 17
CCN(CC)C(=O)C1=C(C)N(Cc2ccc(OC)cc2)C(=O)C(CC(=O)NCc2cccc3ccccc23)C1 (configuration not stated)	none
CCNC(COC(=O)c1ccc([N+](=O)[O-])cc1)C1CCCCC1 (configuration not stated)	none
CC1CCN(c2nnc(N3CCC(C)CC3)c3ccccc23)CC1	TTR transcr act 15
CCOc1ccc(-n2c(SCC(=O)Nc3ccc4c(c3)OCCO4)nc3c(c2=O)SCC3)cc1	none
Cc1cc(C)n(C(C)CC(=O)N2CCc3ccccc32)n1 (configuration not stated)	none
O=C1c2ccccc2C(=O)N1CC#CCN1CCN(C(c2ccccc2)c2ccccc2)CC1	TTR transcr act 11
COc1ccc(NC(=O)C(NC(=O)CNC(C)=O)c2ccc(C)cc2)cc1 (configuration not stated)	TTR transcr act 29.4
C/C(Cc1ccccc1)=N\NC(=O)CNC(=O)Cc1ccc(Cl)cc1	none
C[C@H]1[C@@H](OC(=O)Nc2cccc(C(F)(F)F)c2)CC[C@@]23CCCN2C(=O)CCC[C@@H]13	none
CC(=O)NC12CC3CC(C1)CC(C(=O)NCc1ccc(C)cc1)(C3)C2	none
CCOC(=O)CN1N=C(c2ccc(Cl)cc2)CCC1=O	none
CC(C)CC(c1nnnn1Cc1ccccc1)N1CCC(C(N)=O)CC1 (configuration not stated)	TTR transcr act 18
COc1ccc(OC)c(NC(=O)CSCC(=O)O)c1	TTR transcr act 23
CCn1c(C)nc2cc(C(=O)NNC(=O)[C@@H](NC(=O)c3cc(OC)cc(OC)c3)C(C)C)ccc21	none
CCCCNS(=O)(=O)c1cc2c3c(c1)CCN3C(=O)CC2	none
CCO/C([O-])=N/c1sn[n+](C)c1C	none
Cc1c(Br)c(C(F)(F)F)nn1CC(=O)NCc1ccco1	none
O=C(C[C@@H]1C/C=C\CCCC(=O)OC[C@@H](c2ccccc2)NC1=O)NCCO	none
CC(C)CC(c1nnnn1Cc1ccco1)N1CCN(C2CCCC2)CC1 (configuration not stated)	none
O=C(CSc1nc2ccccc2s1)Nc1ccc2c(c1)OCO2	none
COc1cc2c(cc1OC)C1CCN3C(=O)CCC3N1CC2 (configuration not stated)	none
CCN1C(=NCCc2ccc([N+](=O)[O-])cc2)N[C@@H](c2ccccc2)[C@H](C(=O)OC)[C@H]1C	none
O=C(O)c1ccc(-c2nc3scc(-c4ccccc4)c3c(=O)[nH]2)cc1	none
